Records with an inconclusive call do not appear. Active and inactive are the calls of the source. How the source made its calls: active means hit-call score of the fitted dose curve at least 0.9, where 1 is the maximum; inconclusive means response in the unintended direction; inactive means score below 0.9.
test: CCTE_Harrill_HTTr_CellCount_MCF7: CCTE's Cell Proliferation Assessment for the High-Throughput Transcriptomics (HTTr) Platform, Harrill Lab (AID 2284012);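 further: cells exposed to compound for six hours; intended direction is loss of nuclei count meaning fewer cells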
Source text: This is a cell-based assay that evaluates cell viability and cell growth using high content imaging to count the number of Hoechst-labeled nuclei that are present in an assay well in 384-well format.This is a cell-based assay that evaluates cell viability and cell growth in MCF-7 cells. This was part of a full screening experiment. High content imaging is used to count the number of Hoechst-labeled nuclei that are present in an assay well in 384-well format.The assay component endpoint CCTE_Harrill_HTTr_CellCount_MCF7 was analyzed with bidirectional fitting relation to DMSO as the negative control and baseline of activity. Using a type of viability reporter, loss-of-signal activity can be used to understand changes in cell count. To generalize the intended target to other relatable targets, this assay endpoint is annotated to cell cycle, where the subfamily is cell count.
Chemicals were tested in MCF7 cells in an eight point dilution series with a six hour exposure duration.

outcome, inactive:
Cc1cc(SC2=C(O)C[C@@](CCc3ccc(N)cc3)(C(C)C)OC2=O)c(C(C)(C)C)cc1CO
Oc1ccc(O)cc1
NC1CCCCC1
Cc1ccc(-c2cc(C(F)(F)F)nn2-c2ccc(S(N)(=O)=O)cc2)cc1
C=CCc1ccc(OC)c(OC)c1
CCCC(=O)O
CC(=O)OC1CC(C)OC(C)O1 (stereo not given)
COC(=O)[C@H]1[C@H]2C[C@@H]3c4[nH]c5cc(OC)ccc5c4CCN3C[C@H]2C[C@@H](OC(=O)c2cc(OC)c(OC)c(OC)c2)[C@@H]1OC
CC(=O)CC(c1ccccc1)c1c(O)c2ccccc2oc1=O (stereo not given)
O=C1CCCCC1
O=C(Oc1ccccc1)c1cccc(C(=O)Oc2ccccc2)c1
CC(=O)S[C@H](C(=O)N[C@H]1Cc2ccccc2[C@H]2CCC[C@@H](C(=O)O)N2C1=O)C(C)C
Nc1nc(Cl)nc2c1ncn2[C@H]1C[C@H](O)[C@@H](CO)O1
CC(C)c1cccc(C(C)C)c1NC(=O)NS(=O)(=O)c1cc(C(C)(C)O)co1
COC(=O)CCC(=O)OC
O=C1NC(=O)C(c2ccccc2)(c2ccccc2)N1
CC(C)OC(=O)C(C)(C)Oc1ccc(C(=O)c2ccc(Cl)cc2)cc1
CC1=C(C)S(=O)(=O)CCS1(=O)=O
C/C=C/c1ccc(OC)cc1
CC(C)NCC(O)c1ccc(O)c(O)c1 (stereo not given)
CN(C)C(=O)NC1(c2ccccc2)CCN(CC[C@@]2(c3ccc(F)c(F)c3)CN(C(=O)c3ccccc3)CCO2)CC1
CS(=O)(=O)c1ccc([C@@H](C[C@H]2CCC(=O)C2)C(=O)Nc2cnccn2)cc1Cl
CCc1nc(N)nc(N)c1-c1ccc(Cl)cc1
O=C1OC(c2ccc(O)cc2)(c2ccc(O)cc2)c2ccccc21
Cn1cnc2c1c(=O)[nH]c(=O)n2C
O=Cc1ccccc1C=O
CC(=O)O[C@]1(C(C)=O)CC[C@H]2[C@@H]3C=C(Cl)C4=CC(=O)[C@@H]5C[C@@H]5[C@]4(C)[C@H]3CC[C@@]21C
CC(C)(C)c1ccccc1
O=C1c2c(O)cccc2Cc2cccc(O)c21
CCCCOC(=O)CCCCC(=O)OCCCC
O=NO
O=C(N[C@@H](c1ccccc1)[C@@H]1CCCCN1)c1cccc(C(F)(F)F)c1Cl
CC(=O)[C@@]1(O)CC[C@H]2[C@@H]3CCC4=CC(=O)CC[C@]4(C)[C@H]3CC[C@@]21C
C=CCCCCCCCCCCCC
CC(=O)O
CCCC[C@H]1CN(CC2CCOCC2)C(=O)OC12CCN(C1(C)CCN(C(=O)c3c(C)ncnc3C)CC1)CC2
O=C(O)c1cccnc1
CN(C)CCCN(C)CCCN(C)C
CC(N)=O
Cc1ccc(C(C)(C)C)c(O)c1

Reference: PubChem BioAssay (EPA / NIEHS)
